# Source: PubChem BioAssay (NMMLSC)
# RGS4-Gao reg: human RGS4-Galphao interaction regulation; Multiplexed bead flow cytometry, RGS4-Galphao binding; actives lie on both sides; binding response (% of control), % at 10 µM; P09471; 220,000 tested, 0.33% active; in the data active = binding response below about 49% or above about 150%; inactive = in between;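 also: fluorescent Galphao activated with aluminum fluoride binding bead-coupled RGS4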
# Target sequence (P09471 whole entry, looked up): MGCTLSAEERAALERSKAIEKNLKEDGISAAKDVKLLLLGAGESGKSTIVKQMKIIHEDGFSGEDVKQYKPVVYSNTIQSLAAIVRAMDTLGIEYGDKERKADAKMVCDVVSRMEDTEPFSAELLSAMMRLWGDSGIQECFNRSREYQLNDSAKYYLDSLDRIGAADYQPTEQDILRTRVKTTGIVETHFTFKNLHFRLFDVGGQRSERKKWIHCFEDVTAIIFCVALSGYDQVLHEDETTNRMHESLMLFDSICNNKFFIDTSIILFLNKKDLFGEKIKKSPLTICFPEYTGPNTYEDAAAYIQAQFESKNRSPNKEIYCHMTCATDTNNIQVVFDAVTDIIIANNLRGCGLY
# Avidin bead fluor: compound fluoresces at 488/530 nm on avidin beads; fluorescence (KMESF) at 10 µM; 220,000 tested, 0.38% active; compound fluorescence 488/530 nm, flow cytometry; stronger effect = higher value; in the data active = fluorescence above about 47
# RGS7-Gao: modulates binding of RGS7 to human Galphao; P09471; Multiplexed bead flow cytometry; actives lie on both sides; binding response (% of control), % at 10 µM; 220,000 tested, 0.35% active; AID 1439; in the data active = binding response below about 49% or above about 150%; inconclusive = no clear call, values can overlap the other calls; inactive = in between;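 also: fluorescent Galphao held in activated GDP-AlF4 state binding bead-coupled RGS7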
# GSH fluor: GSH bead compound fluorescence profile; GSH beads flow cytometry, compound fluorescence 488/530 nm; stronger effect = higher value; 190,000 tested, 0.25% active; fluorescence (KMESF) at 10 µM; in the data active = fluorescence above about 89;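 also: glutathione beads carrying GST-tagged Bcl family fusion proteins plus one bare bead set; values are compound well signal with DMSO vehicle wells as background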
# RGS8-Gao reg: regulators of human RGS8-Galphao interaction; P09471; multiplexed bead flow cytometry, RGS8-Galphao binding; actives lie on both sides; response (percent of control binding), % at 10 µM; 220,000 tested, 0.34% active; AID 1423; in the data active = response below about 60% or above about 140%; inactive = in between;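 also: Galphao activated as the GDP aluminium fluoride complex binding bead-coupled RGS8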
# RGS16-Gao HTS: RGS16-Galphao interaction regulator (human); 220,000 tested, 0.38% active; O15492+P09471; bead-based flow cytometry RGS16-Galphao binding, fluorescence; actives lie on both sides; binding response (% of control), % at 10 µM;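 also: Galphao activated by GDP with aluminum fluoride before binding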
# RGS-Gao: regulators of human RGS4-Galphao interaction | shares compounds with RGS16-Gao HTS | multiplexed bead flow cytometry, RGS–Galpha-o binding | 1,600 tested, 99% active | RGS4–Galpha-o binding response, % at 10 µM;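 also: fluorescently labeled Galpha-o bound to GDP with aluminium fluoride binding biotinylated RGS beads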
# Biotin-avidin: biotin-avidin bead binding disruption counter-screen. inhibition, % at 10 µM. shares compounds with RGS16-Gao HTS. 1,700 tested, under 10 active. streptavidin beads, fluorescein-biotin binding, flow cytometry;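 active = inhibition above 50%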;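 also: median green fluorescence of gated singlet beads compared with DMSO control wells; 0% = DMSO wells and 100% = complete loss of bead fluorescence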
# RGS8-Gao confirm: RGS8-Galphao interaction regulation, single point confirmation. bead-based flow cytometry RGS8-Galphao binding, fluorescence; actives lie on both sides. 1,700 tested, 3% active. binding response (% of control), % at 10 µM. shares compounds with RGS16-Gao HTS; in the data active = binding response below about 72% or above about 130%; inactive = in between;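 also: Galphao activated as GDP AlF4 complex before binding bead RGS8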
# RGS7-Gao single: confirmation of regulators of human RGS7-Galphao interaction. shares compounds with RGS16-Gao HTS. bead-based flow cytometry RGS7-Galphao binding; actives lie on both sides. response (percent of control binding), % at 10 µM. 1,700 tested, 7.8% active. AID 1837; in the data active = response below about 75% or above about 130%; inactive = in between;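 also: fluorescent Galphao activated with GDP and aluminum fluoride binding bead-coupled RGS7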
# RGS16-Gao single: confirmation of regulators of human RGS16-Galphao interaction; shares compounds with RGS16-Gao HTS; bead-based flow cytometry, RGS16-Galphao binding; actives lie on both sides; response (% of control binding), % at 10 µM; 1,700 tested, 4% active; AID 1838; in the data active = response below about 74% or above about 130%; inactive = in between;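 also: Galphao activated as the GDP aluminium fluoride complex binding bead-coupled RGS16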
# RGS4-Gao single: RGS4-Galphao interaction regulation, single point confirmation; shares compounds with RGS16-Gao HTS; 1,700 tested, 4% active; RGS4-Galphao binding, multiplexed bead flow cytometry; actives lie on both sides; AID 1840; binding response (% of control), % at 10 µM; in the data active = binding response below about 74% or above about 130%; inactive = in between
# RGS19-Gao single: RGS19-Galphao interaction regulation, single point confirmation; shares compounds with RGS16-Gao HTS; bead-based flow cytometry RGS19-Galphao binding; actives lie on both sides; response (percent of control binding), % at 10 µM; 1,700 tested, 5% active; AID 1841; in the data active = response below about 50% or above about 160%; inactive = in between;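 also: 100% = no compound control and 0% = blank background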
# Target sequence (P09471 whole entry, looked up): as above
# Target sequence (P49795 whole entry, looked up): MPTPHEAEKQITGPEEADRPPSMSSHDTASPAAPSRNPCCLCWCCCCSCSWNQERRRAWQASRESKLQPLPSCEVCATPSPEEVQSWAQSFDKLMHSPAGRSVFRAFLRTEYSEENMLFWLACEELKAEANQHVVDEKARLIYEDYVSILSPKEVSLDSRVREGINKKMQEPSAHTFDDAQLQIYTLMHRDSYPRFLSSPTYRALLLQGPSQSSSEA
# The depositor's hits bear a star; ? = inconclusive; . = no result shown; ! = a repeat was not active; [ ] = dose if it differs, or a comment. Only some compounds are listed: those with a hit (about 1.2% of all), similar ones and a draw of the others. Unless noted, no rule for the calls is given here.
SMILES,RGS4-Gao reg,Avidin bead fluor,RGS7-Gao,GSH fluor,RGS8-Gao reg,RGS16-Gao HTS,RGS-Gao,Biotin-avidin,RGS8-Gao confirm,RGS7-Gao single,RGS16-Gao single,RGS4-Gao single,RGS19-Gao single
O=P(O)(Oc1ccccc1)OC(c1ccccc1)C(F)(F)C(F)(F)F (stereo not drawn),106,16,?,12,103,107,.,.,.,.,.,.,.
CC(C)NS(=O)(=O)c1ccc(OCC(=O)N2CCN(C)CC2)cc1,134,5,130,20,185*[activator],381,134*,.,.,.,.,.,.
CC(=O)N1CC(=O)Nc2ccc(Cl)cc2C1c1ccc(F)cc1 (stereo not drawn),25*,2,19*,12,15*,11*,.,0,101,100,100,101,99
Cn1cccc1CN1CCN(C(=O)COc2ccccc2)CC1,92,14,95,17,96,88,.,.,.,.,.,.,.
O=c1[nH]c(O)c(N=Nc2ccc(S(=O)(=O)N3CCOCC3)cc2)c(=O)[nH]1,98,8,97,8,97,97,.,.,.,.,.,.,.
O=P(Oc1ccccc1)(Oc1ccccc1)C(Nc1ccccc1)c1ccccc1 (stereo not drawn),68,2,68,9,53*,12,68*,0,100,99,103,100,98
CCCC(=O)N(C)C1=Nc2ccc(Cl)cc2C(c2ccccc2)=[N+]([O-])C1,105,8,?,.,102,105,.,.,.,.,.,.,.
C=CCN1C(=O)NC(=O)/C(=C/c2ccc(N(C)C)c(Br)c2)C1=O,100,6,100,12,100,104,.,.,.,.,.,.,.
O=C(NC1CONC1=O)OCC(Cl)(Cl)Cl (stereo not drawn),104,1,101,10,80,47,.,.,.,.,.,.,.
CC(=NCC1CCCO1)c1c(O)n(C)c(=O)n(C)c1=O (stereo not drawn),-9.3*,7,31*,10,54*,-18*,.,-1,101,92,99,98,96
c1ccc2c(c1)[nH]c1cnccc12,101,10,105,20,105,109,.,.,.,.,.,.,.
CCC(=NCc1cccnc1)c1c(O)n(-c2ccc(Cl)cc2)c(=O)[nH]c1=O,101,17,?,.,92,88,.,.,.,.,.,.,.
O=C1NC(c2cccnc2)Nc2sc3c(c21)CCCC3 (stereo not drawn),86,4,94,29,72,23*,86*,-3,101,98,100,99,94
O=c1[nH]c(=S)[nH]c(O)c1N=Nc1ccc(S(=O)(=O)N2CCOCC2)cc1,-36*,-4,?,.,0.7*,-19*,.,-1,99,98,99,99,89
CCOP(=S)(OCC)c1ccc(N(C)C)cc1,123,13,116,65,149*[activator],329,123*,0,100,100,99,100,89
Cc1ccccc1-n1c(O)c(/C=N/N2CCOCC2)c(=O)[nH]c1=S,150*[activator],78*,138,18,84,46,.,-1,101,101,104,101,115
Cc1c(N=Nc2c(O)n(C)c(=O)n(C)c2=O)c(=O)n(-c2ccccc2)n1C,65,6,66,12,58*,1,65*,1,100,99,98,102,92
O=C(c1cc(S(=O)(=O)N2CCC3(CC2)OCCO3)ccc1F)N1CCC2(CC1)OCCO2,102,11,102,11,100,105,.,.,.,.,.,.,.
Cc1c2ccncc2c(C)c2c1[nH]c1ccccc12,154*[activator],15,128,18,92,78,.,0,94,76,89,84,72
COC(=O)C1=CCCN(C)C1,16*,1,5.1*,14,21*,13*,.,-1,102,100,102,103,97
CN1C(=O)NC(=O)/C(=C/c2ccc([N+](=O)[O-])o2)C1=O,88,4,?,.,58*,41,88*,.,.,.,.,.,.
O=c1[nH]c(=O)n(Cc2ccc(F)cc2)c(O)c1C=NCCCO,110,122*,156*[activator],17,97,107,110*,-1,98,95,96,97,99
CCN1CCN(c2cc(N3CCCC3)c(F)cc2[N+](=O)[O-])CC1,108,12,112,17,122,184*[activator],108*,-2,98,62*,78,79,64
O=C1NC(=O)N(CCC2=CCCCC2)C(=O)/C1=C/c1cccs1,95,5,?,.,97,91,.,.,.,.,.,.,.
CN(C)C(=O)Nc1cccc(OC(=O)N(C)C)c1,126,178*,281*[activator],22,99,108,126*,0,98,99,101,101,101
SMILES,RGS4-Gao reg,Avidin bead fluor,RGS7-Gao,GSH fluor,RGS8-Gao reg,RGS16-Gao HTS,RGS-Gao,Biotin-avidin,RGS8-Gao confirm,RGS7-Gao single,RGS16-Gao single,RGS4-Gao single,RGS19-Gao single
C1=C(c2c[nH]c3ccccc23)CCNC1,167*[activator],14,151*[activator],24,107,133,.,2,99,135*[activator],103,110,117
N#CC(C#N)=Cc1ccc(N2CCCC2)cc1,184*[activator],118*,668*[activator],20,71,150,.,1,102,103,103,104,86
CCC(=O)N1CC(=O)Nc2ccc(Cl)cc2C1c1ccc(F)cc1 (stereo not drawn),105,14,101,33,101,105,.,.,.,.,.,.,.
Cn1nc(-c2ccc(OCC(=O)N3CCN(Cc4ccccc4)CC3)cc2)c2ccccc2c1=O,35*!,1,42*!,29,66,38,.,0,101,104,100,101,87
COC(=O)c1ccc(CN2CCN(Cc3ccccc3)CC2)cc1,104,27,101,11,99,101,.,.,.,.,.,.,.
O=c1[nH]c(=O)n(Cc2ccc(F)cc2)c(O)c1C=NCCCn1ccnc1,98,37,97,17,102,99,.,.,.,.,.,.,.
